# From PubChem BioAssay
# KB-V1 MDR tox – kills drug-selected multidrug resistant KB-V1 cells; Potency, µM (series often up to 46.1 µM), most hits filed as cytotoxic; KB-V1 MDR cells viability, CellTiter-Glo, 72 h; 400,000 compounds, 3.4% hits; also: nearly all actives have a fitted effect of over 60% in size
#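 Luminescent ATP read-out (CellTiter-Glo, 10 min) measures survival of drug-selected KB-V1 MDR cells after 72 h, 37 degrees C compound exposure. Medium: phenol-red-free DMEM, 10% FBS. Values from fitted concentration-response curves.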
# HT1080NT lethal – kills 2HG-producing HT-1080-NT fibrosarcoma cells; HT-1080-NT fibrosarcoma viability, CellTiter-Glo ATP luminescence, 48 h; Potency, µM (doses to about 46.1 µM), hits mostly cytotoxic; 360,000 compounds, 1.6% hits;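 also: NT is the 2HG producing partner of a matched IDH1 knockdown line; nearly all actives have a fitted effect of over 55% in size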
#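 Read-out is CellTiter-Glo luminescence after 10 minutes at room temperature, following 48 hours' compound treatment of HT-1080-NT cells (750 cells/well, RPMI, 5% FBS, 37 degrees C).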
# KB-3-1 cytotox – kills parental KB-3-1 adenocarcinoma cells. KB-3-1 viability, CellTiter-Glo ATP luminescence, 72 h. Potency, µM (titrated, usually from 46.1 µM), most hits filed as cytotoxic. 400,000 compounds, 1.4% hits. AID 1347075; also: nearly all actives have a fitted effect of over 60% in size
#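 Parental KB-3-1 viability, qHTS format: 72 h compound exposure, 37 °C; CellTiter-Glo; media-only wells and DMSO plates as controls; concentration-effect fits on corrected data.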
# HT1080 IDH1KD tx – HT-1080 IDH1 knockdown cell toxicity (counter line). AID 686971. Potency, µM (titrated, usually from 46.1 µM), hits mostly cytotoxic. HT-1080 IDH1 knockdown viability, ATP luminescence, 48 h. 360,000 compounds, 2% hits
#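 Luminescent ATP read-out (CellTiter-Glo, 10 min at room temperature) after 48 h compound exposure at 37 °C gave viability of IDH1-knockdown HT-1080 cells. Activity was normalised to DMSO and cell-free wells, then fitted as concentration-response curves.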
# Hits are given with their value; - = inactive; ? = inconclusive; . = no result shown; ! = a repeat was not active; [ ] = dose if it differs, or a comment. Rows were chosen to be rich in hits. Some 5.7% of all compounds tested hit in one or more screens of this group. Calls follow the shape of the dose curve; as a rule, active = well fitted curve in the direction sought with a large enough effect; inconclusive = small, poorly fitted or top-dose-only effect, or another doubt; inactive = no such curve, though single readings can be large; an effect the other way counts as inactive or inconclusive.
SMILES,KB-V1 MDR tox,HT1080NT lethal,KB-3-1 cytotox,HT1080 IDH1KD tx
c1cc2c(cc1CCNC1C3CC4CC(C3)CC1C4)OCO2 (stereo not given),21µM,-,-,-
CC(C)c1ccc(N2C(=O)NC(=O)/C(=C/C=C/c3ccco3)C2=O)cc1,?,-,14.6µM,?
Cn1cc(C(=O)OCC(=O)NC2CCCCC2)c2ccccc21,-,-[9.24 µM],?,-
O=Cc1cn(Cc2ccc([N+](=O)[O-])cc2)c2ccccc12,?,-,6.5µM,-
Cc1ccc(N2C(=O)NC(=O)/C(=C/C=C/c3ccco3)C2=O)cc1,18.4µM,?,?,23.1µM
C[C@]12CCC3C(CC[C@H]4C[C@H](O)CC[C@]34C)C1C[C@H](O)[C@@H]2O (stereo not given in full),-,-,-,-
O=P(Nc1cccc(Cl)c1)(Oc1ccccc1)Oc1ccccc1,?,?,-,?
C=C(C)CC1(CC)C(=O)NC(=S)NC1=O,-,-,-,-
COc1ccc(-n2nnnc2C(c2cccc3ccccc23)N2CCC3(CC2)C(=O)NCN3c2ccccc2)cc1 (stereo not given),-,-,?,-
CCCCn1nnnc1C(c1cccc2ccccc12)N1CCC2(CC1)C(=O)NCN2c1ccccc1 (stereo not given),20.6µM,?,?,?
O=C1CC23c4ccccc4N4C(=O)CC5OCC=C6CN1C2CC6C5C43 (stereo not given),15µM,-,-,-
COc1ccccc1NC(=O)COC(=O)c1cn(C)c2ccccc12,9.2µM,-,-,-
O=C1NC(=O)N(Cc2ccc(F)cc2)C(=O)/C1=C\C=C\c1ccco1,?,20.6µM,?,?
Cc1cc(C)c(N=Cc2c(O)[nH]c(=O)[nH]c2=O)c(C)c1,5.2µM,-,6.5µM,-
O=C1NC(=O)N(Cc2ccccc2)C(=O)/C1=C\c1ccco1,-,-,-,-
CCCCCn1c(=O)c(C(=O)NCc2ccncc2)c(O)c2ccccc21,2.6µM,-,5.8µM,-
CCC(=Nc1cc(OC)ccc1OC)c1c(O)[nH]c(=O)[nH]c1=O,2.6µM,-,5.8µM,-
COc1cccc(/C=C/c2nc3ccccc3c(=O)n2-c2ccc(Cl)cc2)c1OC,-,.,-,.
CCCN1CCCc2cc(CN)ccc21,-,?,-,?
COc1ccc(NC(=O)c2cccn(Cc3ccc(Cl)cc3)c2=O)c(OC)c1,?,.,-,.
Cc1c(NS(=O)(=O)c2ccccc2)ccc([N+](=O)[O-])c1Cl,?,2.9µM,?,?
Fc1ccc([C@@H]2CCNC[C@H]2COc2ccc3c(c2)OCO3)cc1,23.1µM!,16.4µM,?,16.4µM
CC1(C)CC[C@]2(C)CC[C@]3(C)C4C[C@@H]5OO[C@@]6(O5)C(CCCC6(C)C)[C@]4(C)CC[C@@]3(C)C2C1 (stereo not given in full),-,-,-,-
Ic1ccccc1CN[C@@H]1C2CCN(CC2)[C@@H]1C(c1ccccc1)c1ccccc1,16µM,18µM,?,21µM
CCC(=NCC1CCCO1)c1c(O)n(Cc2ccccc2)c(=O)[nH]c1=O (stereo not given),4.11µM,-,-,-
SMILES,KB-V1 MDR tox,HT1080NT lethal,KB-3-1 cytotox,HT1080 IDH1KD tx
S=C=Nc1ccccn1,-,-,-,-
C=CCn1c(O)c(C(CC)=Nc2cc(OC)ccc2OC)c(=O)[nH]c1=O,?,-,-,-
O=[N+]([O-])c1ccc(N2CCOCC2)c2c1no[n+]2[O-],5.17µM,5.17µM,?,5.17µM
O=C1C=C(N2CC2)c2ccccc2C1=O,-,23µM,21µM,?
CCc1ccc(OCC(=O)N2CCN(CCc3ccncc3)CC2)cc1,-,.,-,.
CCCCCCn1c(=O)c(C(=O)Nc2c(C)n(C)n(-c3ccccc3)c2=O)c(O)c2ccccc21,1.6µM,?,?,-
Fc1ccccc1CNC1CN2CCC1CC2 (stereo not given),-,-,-,-
NS(=O)(=O)c1ccc(CCNc2nn3c(-c4ccc(F)c(Cl)c4)cnc3s2)cc1,-,?,-,12µM
CCc1ccc(N2C(=O)NC(=O)/C(=C\C=C\c3ccco3)C2=O)cc1,?,-,?,-
COc1cccc(NP(=O)(Oc2ccccc2)Oc2ccccc2)c1,-,?,5.8µM,?
O=C(Nc1ccc(F)cc1)N1Cc2ccccc2-n2nncc2C1,-,-,-,-
CCCCCn1c(=O)c(C(=O)Nc2ccccn2)c(O)c2ccccc21,6.5µM,-,-,-
CSCCC(c1nnnn1C(C)(C)C)N1CCC2(CC1)C(=O)NCN2c1ccccc1 (stereo not given),-,-,-,-
COC(=O)[C@@H]1N=C(c2ccc(OC)cc2)O[C@]12C(=O)N(C)c1cccc(Cl)c12,-,-,-,-
O=C(Cn1ncn2c(cc3cc(F)ccc32)c1=O)N1CCC2(CC1)OCCO2,-,-,-,-
